In PubChem BioAssay AID504467 (National Center for Advancing Translational Sciences (NCATS), 2011):
Among all 330,000 compounds or so, about 7,700 (2.3%) were called active. Not shown: some 26% with an inconclusive outcome. For the sample, actives were picked, then their nearest neighbours and some compounds at random. Unmarked numbers belong to inactive results. Calls come from the whole dose curve; as a rule, active = well fitted inhibition curve with a large enough effect; inconclusive = small, poorly fitted or top-dose-only effect, or effect the other way; inactive = flat fitted curve, though single readings scatter.

Experiment: qHTS screen for small molecules that inhibit ELG1-dependent DNA repair in human embryonic kidney (HEK293T) cells expressing luciferase-tagged ELG1; note: nearly all actives have a fitted effect of over 55% in size
Conditions: HEK293T ELG1-luciferase reporter, luminescence, 16 h, DNA damage induced by 5-fluorouridine; series mostly up to 46.1 µM; activity change, negative = inhibition: at the top concentration
Procedure, shortened: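 5-Fluorouridine DNA damage + compound/DMSO, 2,000 cells/well, 16 h, 37 °C/5% CO2. ONE-Glo, 30 min RT, luminescence. Readout = decrease in reporter signal.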
% is set by controls: 0 for no effect and ±100 for the full control effect; potency is the fitted concentration of half-maximal effect.

| SMILES | activity change, negative = inhibition | Potency |
| --- | --- | --- |
| COc1cccc(NC(=O)CN2CCN(CC(=O)Nc3ccccc3Cl)CC2)c1 | -15.9% | – |
| COc1cc(C(=O)N(Cc2ccc(N(C)C)cc2)C2CCS(=O)(=O)C2)cc(OC)c1OC (stereo not given) | -9.44% | – |
| COCCN(CCOC)C(=S)Nc1ccccc1Cl | 6.84% | – |
| CC1CCCCC12NC(=O)N(CC(=O)OCc1c(F)cccc1Cl)C2=O (stereo not given) | -1.13% | – |
| Cc1ccc(N(CC(=O)Nc2cccc(N(C)S(C)(=O)=O)c2)S(C)(=O)=O)cc1 | – | 6.51 µM (active) |
| COC(=O)[C@]1(Cc2ccccc2)N[C@H](CN(C)S(=O)(=O)c2ccc(OC(F)(F)F)cc2)[C@@H]2C(=O)N(Cc3ccccc3)C(=O)[C@@H]21 | 1.29% | – |
| O=C(Nc1cc(C(F)(F)F)ccc1Cl)c1cc(C2CC2)on1 | 2.26% | – |
| Cc1nc(SCC(=O)NC2CCCCC2C)c(C#N)c(C)c1C (stereo not given) | 16.4% | – |
| CCCCC(=O)NNC(=S)NC(=O)C(c1ccccc1)c1ccccc1 | -4.87% | – |
| CCOC(=O)c1ccc(Nc2cc(C)nc3nc(C)nn23)cc1 | 2.25% | – |
| Cc1ccc2c(c1)C(c1ccccc1)N(C(=O)c1ccc(F)cc1)CC(=O)N2 (stereo not given) | -4.96% | – |
| Cc1ccc(NC(=O)CN(C)C(=O)c2ccc(Cl)c(S(=O)(=O)NCc3ccco3)c2)cc1 | -3.5% | – |
| CCCN(CC(=O)Nc1ccccc1C)C(=O)c1cc(=O)[nH]c2ccccc12 | 23.1% | – |
| COc1ccc(/C=C(/NC(=O)c2ccccc2)C(=O)Nc2cccc(C(=O)O)c2)cc1 | -13.3% | – |
| COc1ccc(N(Cc2ccc(N(C)C)cc2)C(=O)c2ccc(S(C)(=O)=O)cc2)cc1 | 8.66% | – |
| COC(=O)c1ccc(NC(=O)C23CC4CC(C2)CC(n2cnc(Cl)n2)(C4)C3)cc1 | – | 5.8 µM (active) |
| CN(CC(=O)Nc1c(Cl)cccc1Cl)C(=O)CC1OC(=O)c2ccccc21 (stereo not given) | 10.4% | – |
| COc1ccc(Cl)cc1NC(=O)COC(=O)c1ccc(Br)o1 | 22.8% | – |
| O=C(NC1CCCC1)C(c1ccco1)N(C(=O)c1ccco1)c1ccc(F)cc1 (stereo not given) | -2.68% | – |
| COc1cccc(CC(=O)Nc2ccc(-c3csc(C)n3)cc2)c1 | -2.46% | – |
| CCOc1ccc(NC(=O)CSc2nc3c(c(=O)n2-c2ccccc2OC)SCC3)cc1 | -1.1% | – |
| CSCc1nnc(NC(=O)c2ccc(S(=O)(=O)N3CCCCC3C)cc2)o1 (stereo not given) | – | 20.6 µM (active) |
| CC(C(=O)Nc1ccc(O)c(C(=O)O)c1)N1C(=O)/C(=C/c2cccs2)SC1=S (stereo not given) | 10.8% | – |
| Cc1c(NC(=O)C(C)OC(=O)c2ccccc2O)c(=O)n(-c2ccccc2)n1C (stereo not given) | 22.8% | – |
| CCCCNC(=O)c1cn(CC)c2cc(N3CCN(C(=O)c4ccco4)CC3)c(F)cc2c1=O | – | 14.6 µM (active) |

| SMILES | activity change, negative = inhibition | Potency |
| --- | --- | --- |
| Cc1ccc(-n2c(SCC(=O)NCCC3=CCCCC3)nc3n[nH]c(C)c3c2=N)cc1Cl | 3.77% | – |
| CCOc1ccccc1NC(=O)CCS(=O)(=O)c1cccc2nsnc12 | -1.26% | – |
| CC(C)CN(C(=O)COC(=O)c1ccc2ccccc2c1)c1c(N)n(Cc2ccccc2)c(=O)[nH]c1=O | -18.6% | – |
| O=C(CSc1nc2ccc(Nc3nc(N4CCOCC4)nc(N4CCOCC4)n3)cc2s1)NCc1ccco1 | – | 2.59 µM (active) |
| Cc1cc2oc(=O)cc(CN3CCN(Cc4ccccc4)CC3)c2cc1C | -0.0674% | – |
| COC(=O)c1c(NC(=O)COC(=O)[C@@H](NS(=O)(=O)c2ccccc2)C(C)C)sc2c1CCC2 | – | 25.9 µM (active) |
| CN(c1ccc(OCC(=O)O)cc1)S(=O)(=O)c1ccc2ccccc2c1 | 6.18% | – |
| C=CC[C@@H](CC(=O)N[C@H](CO)Cc1ccccc1)C(=O)N[C@@H](COC(=O)[C@@H](CC=C)Cc1ccc(F)cc1)Cc1c[nH]c2ccccc12 | -11.3% | – |
| CC(C(=O)c1ccc(-c2ccccc2)cc1)[n+]1cccc(Br)c1 (stereo not given) | 1.43% | – |
| CCCOP(=O)(c1ccc(N(C)C)cc1)C(O)c1cc(OC)c(OC)c(OC)c1 (stereo not given) | -8.9% | – |
| CCOc1ccccc1-c1cc(C(=O)N2CCOCC2)c2ccccc2n1 | -25.2% | – |
| O=C(c1ccccc1)N1CCN(C(=O)c2cc3nc(-c4ccccc4)cc(C(F)(F)F)n3n2)CC1 | – | 7.3 µM (active) |
| CCN(C(=O)COC(=O)/C=C/c1nc2ccccc2s1)C1CCS(=O)(=O)C1 (stereo not given) | – | 9.2 µM (active) |
| Cc1onc(-c2ccccc2)c1C(=O)N=C(N)c1ccc(Cl)cc1 | 10.9% | – |
| Nc1nc(NCc2ccccc2)n(-c2ccccc2)n1 | 3.41% | – |
| COc1ccc(/C(C)=N/Nc2cc(C(F)(F)F)ccc2Cl)c(OC)c1 | -5.75% | – |
| Cc1ccc(Nc2nc(N)nc(CN3CCN(Cc4ccccc4)CC3)n2)cc1Cl | -19.9% | – |
| Cn1cc(C(=O)c2ccc(Cl)cc2Cl)cc1C(=O)NN | 0.667% | – |
| Cc1cc(NCc2cccnc2)no1 | -0.988% | – |
| CNC(=O)c1sc(Nc2ccc(OCc3ccccc3)cc2)nc1C | – | 8.2 µM (active) |
| CCOc1cccc(NC(=O)C2CCCN(S(=O)(=O)c3ccc(OC)cc3)C2)c1 (stereo not given) | – | 23.1 µM (active) |
| C[C@H]1COC(=O)[C@H](CC(=O)OC(C)(C)C)C/C=C\C[C@@H](CC(=O)N[C@H](CO)Cc2ccccc2)C(=O)N1 | -6.43% | – |
| O=C(C1CCN(C2CCN(Cc3ccc4cc(F)ccc4n3)CC2)CC1)N1CCCC1 | – | 13 µM (active) |
| O=C(O)CCCn1c(=O)c2cccn2c2ccc(F)cc21 | 13.5% | – |
| CC(C)(CNC(=O)Cc1ccc(Cl)cc1Cl)N1CCOCC1 | 3.16% | – |

| SMILES | activity change, negative = inhibition | Potency |
| --- | --- | --- |
| COc1ccc(C(CCN(Cc2ccc(OC)c(OC)c2)C(=O)CCl)c2ccccc2)cc1 (stereo not given) | – | 20.6 µM (active) |
| CC(=O)c1cccc(NC(=O)c2ccncc2)c1 | -4.98% | – |
| COc1ccc(/C=C2\CCCC3C2=NN(C(=O)c2scnc2C)C3c2ccc(OC)cc2)cc1 (stereo not given) | – | 18.4 µM (active) |
| COc1ccc(C)cc1Nc1nc(C)nc2c1oc1ccccc12 | – | 5.17 µM (active) |
| CC(=O)Nc1ccc(N2CCOCC2)c(C(=O)Nc2cccc(C)c2)c1 | 0.105% | – |
| CN(C)S(=O)(=O)c1cc(NC(=O)CN2C(=O)NC3(CCCc4ccccc43)C2=O)ccc1Cl (stereo not given) | – | 25.9 µM (active) |
| COc1ccc(C(=O)NC2CC2)cc1OC1CCN(C/C=C/c2ccccc2)CC1 | -8.27% | – |
| COC(=O)C(C)Sc1nc2c(c(=O)n(C)c(=O)n2C)n1Cc1cccc(C)c1 (stereo not given) | 5.21% | – |
| CC1=NN(Cc2ccccc2)C(=O)/C1=C/c1ccc(N(C)C)cc1 | 12.1% | – |
| COc1ccccc1C(CNC(=O)c1ccc(C)c(S(=O)(=O)N2CCCCC2)c1)N(C)C (stereo not given) | 7.46% | – |
| O=C(Nc1nc2ccc(S(=O)(=O)N3CCCC3)cc2s1)C1CCCO1 (stereo not given) | -0.48% | – |
| Cc1cccc(CSc2nc3c(c(=O)n2C)SCC3)c1 | – | 14.6 µM (active) |
| CC1CCC(NC(=O)CN(C)S(=O)(=O)c2ccc3c(c2)c(=O)n(C)c(=O)n3C)CC1 (stereo not given) | 2.58% | – |
| COc1ccc(C)cc1NC(=O)CN(C)S(=O)(=O)c1ccc2c(c1)n(C)c(=O)c(=O)n2C | 7.65% | – |
| O=C(Nc1nnc(-c2ccccc2)o1)c1cc(-c2cccs2)nc2ccccc12 | -10.2% | – |
| Cc1ccc(S(=O)(=O)N2CCN(C(=O)COC(=O)CNC(=O)c3ccc(C(C)(C)C)cc3)CC2)c(C)c1 | 0% | – |
| O=C(OCc1cc(=O)n2ccsc2n1)C1(c2ccc(Cl)cc2)CC1 | -0.471% | – |
| Cc1ccc2[nH]cc(CCNC(=O)C3CCCCC3)c2c1 | -2.4% | – |
| Cc1[nH]c(=O)c(C(=O)/C=C/c2ccccc2)c2c1CCCC2 | – | 8.2 µM (active) |
| COC(=O)CSc1nc2ccccc2c(=O)n1Cc1ccccc1 | -3.93% | – |
| Cc1noc(C)c1S(=O)(=O)N(C)C[C@H]1Oc2ccc(NC(=O)C3CCCCC3)cc2C(=O)N([C@H](C)CO)C[C@@H]1C | -22.7% | – |
| COC(=O)C(C)Oc1ccc2c(c1)O/C(=C\c1cccc(Br)c1)C2=O (stereo not given) | -0.608% | – |
| Cc1cc(=O)[nH]c(SCC(=O)N2c3ccccc3CC2C)n1 (stereo not given) | 11.9% | – |
| CCOc1ccc(NC(=O)CN(C)C(=O)COc2cccc(CC)c2)cc1OCC | 12.8% | – |
| C=C(C)C(=O)Nc1cccc(C(C)=O)c1 | 3.33% | – |

| SMILES | activity change, negative = inhibition | Potency |
| --- | --- | --- |
| CCc1nc2ccccc2c(C(=O)NCc2ccc(OC)cc2)c1C | -3.67% | – |
| CCOc1ccc(NC(=O)c2cccc3c2C(=O)N(CC2CCCO2)C3)cc1 (stereo not given) | 20.6% | – |
| CC(=O)N1CCOc2ccc(S(=O)(=O)N3CCN(c4cccc(C(F)(F)F)c4)CC3)cc21 | -16.8% | – |
| O=C(O[C@@H]1[C@H](Cc2ccccc2)NS(=O)(=O)[C@H]2C[C@@H]3C=C[C@]12O3)c1ccccc1Br | 4.88% | – |
| Cc1ccccc1N1CCN(C2CCCN(C(=O)c3ocnc3C)C2)CC1 (stereo not given) | -1.3% | – |
| COc1cc(CN2CCCN(C)CC2)c([N+](=O)[O-])cc1OC | -6.3% | – |
| CCCc1cc(=O)oc2cc(OCC(=O)Nc3ccc(CN4CCOCC4)cc3)c(Cl)cc12 | -13.1% | – |
| O=C(Nc1ccccc1N1CCCC1)c1ccc(F)c(S(=O)(=O)N2CCOCC2)c1 | 6.03% | – |
| CCN(c1ccccc1)S(=O)(=O)c1cccc(C(=O)NCc2ccccc2CN2CCOCC2)c1 | – | 11.6 µM (active) |
| Cc1cc(Nc2ccc(Cl)cc2)nc(N2CCOCC2)n1 | -11.5% | – |
| O=C(CSCC(=O)Nc1cccc([N+](=O)[O-])c1)Nc1ccccc1 | 15.4% | – |
| COc1cc2ccccc2cc1C(=O)N(CCN(C)C)c1nc2c(F)cccc2s1 | -23.6% | – |
| CC(=O)N1c2ccc(S(=O)(=O)N3CCCC(C(=O)NCc4ccc(Cl)cc4)C3)cc2CC1C (stereo not given) | -15.6% | – |
| CCCC(=O)Nc1cccc(NC(=S)NC(=O)C(C)Oc2ccc(Cl)cc2Cl)c1 (stereo not given) | – | 20.6 µM (active) |
| O=C(c1cccs1)N(Cc1cc2ccccc2[nH]c1=O)CC1CCCO1 (stereo not given) | 18.7% | – |
| COc1ccc(CCNC(=O)COC(=O)c2cnc(Cl)c(Cl)c2)cc1 | 14.7% | – |
| c1coc(CNc2ncnc3ccccc23)c1 | 9.04% | – |
| CCCN1CCn2c3c(c4cc(Br)ccc42)CCCC31 (stereo not given) | 4.36% | – |
| CC1CC(C)CN(CCOc2cccc3ccccc23)C1 (stereo not given) | 2.83% | – |
| CCN(C(=O)COC(=O)Cc1c(F)cccc1Cl)c1c(N)n(Cc2ccccc2)c(=O)[nH]c1=O | 2.59% | – |
| COc1ccc(-c2cc(C(=O)NCCCN3CCCC3=O)c3ccccc3n2)cc1OC | – | 20.6 µM (active) |
| COc1ccc(OCCNC(=O)c2cc(C3CC3)nc3c2cnn3C(C)C)cc1 | -4.73% | – |
| CC(=O)c1c(C)[nH]c(C(=O)N2CCN(S(=O)(=O)c3ccc(F)c(F)c3)CC2)c1C | 8.13% | – |
| CN(CCc1ccccc1)C(=O)c1cccc(NC(=O)Cc2ccc([N+](=O)[O-])cc2)c1 | – | 13 µM (active) |
| CC(Oc1ccccc1)C(=O)Nc1oc(-c2ccco2)c(-c2ccco2)c1C#N (stereo not given) | -0.938% | – |
